Pf growth 48h – P. falciparum growth inhibition at 48 hours (one generation) | P. falciparum luciferase growth in erythrocytes, 48 h | Potency, µM (top dose mostly 28.7 µM), most hits filed as inhibitors | 5.9% of 310,000 active | AID 504832
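A one-generation exposure of luciferase-tagged malaria parasites in RPMI 1640/Albumax erythrocyte culture, 37 C and 5% CO2. Inhibition is inferred from decreased luminescence after adding detection reagent.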
CHX counter – counter-screen hit for Shiga toxin inhibitors, cycloheximide; cell reporter, cycloheximide protein synthesis inhibition counterscreen; max response, %; AID 2314; 12% of 300,000 active; in the data active means max response mostly above about 13%, no sharp cut-off; inactive means mostly below about 14%; further: read at 38.3 µM for the half of the compounds with a filed dose
NS1 function inh – influenza NS1 inhibition; AID 2326; 0.4% of 270,000 active; Potency, µM (series often up to 46.1 µM); calls by dose curve; further: actives are rising curves; nearly all actives have a fitted effect of over 50% in size
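S. cerevisiae expressing influenza A NS1, grown in glucose, washed, then diluted 1:100 into pH 6.0 -URA galactose medium with 23 nl compound. Growth recovery read as OD600; NS1-free strain serves as control.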
Shiga toxin inh – blocks Shiga toxin action in Vero cells. inhibition, % at 38.7 µM. Vero cells, Shiga toxin protein synthesis inhibition reporter. 9.2% of 290,000 active; in the data active means inhibition mostly above about 28%, no sharp cut-off; inactive means mostly below about 43%
Sm TGR inh – blocks Schistosoma mansoni thioredoxin glutathione reductase; Q962Y6; purified TGR, DTNB reduction, TNB absorbance 405 nm; Potency, µM (highest dose often 114 µM), most hits filed as inhibitors; 3% of 360,000 active; AID 485364; further: nearly all actives have a fitted effect of over 60% in size
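TGR 20 nM + NADPH 100 uM (dispensed conc.), cpd preinc 15 min RT; start with NADPH (500 uM addition) then DTNB (15 mM addition). Kinetic TNB absorbance, 405 nm filter. Four-parameter Hill fit across titration.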
Pf growth 96h – P. falciparum growth inhibition at 96 hours. P. falciparum luciferase reporter growth, 96 h. Potency, µM (titrated, usually from 28.7 µM), usual class: inhibitors. 6.9% of 320,000 active
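Two-generation exposure (96 h) targets delayed-death phenotype. Reporter parasites carrying integrated firefly luciferase, in red cells at 2% hematocrit and 0.05% parasitemia final, kept at 37 C, 5% CO2; luminescence loss indicates inhibition.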
Each line names hits and unclear results; the compound was inactive in the other large screens. Only some compounds are listed: those with a hit (about 21% of all), similar ones and a draw of the others. Unless noted, the call rests on the fitted dose curve; in most records, active means well fitted curve in the direction sought with a large enough effect; inconclusive means small, poorly fitted or top-dose-only effect, or another doubt; inactive means no such curve, though single readings can be large; an effect the other way counts as inactive or inconclusive.

CC(C)Cn1c(-c2cc([N+](=O)[O-])ccc2Cl)nc2c1c(=O)[nH]c(=O)n2Cc1ccccc1	Pf growth 48h 5.2µM, Pf growth 96h 2.6µM
CCC(CC)C(=O)Nc1nnc(-c2cccs2)s1	CHX counter 21
CCOC(=O)c1ccc2nc(C)c(CCC(C)=O)c(Cl)c2c1	CHX counter 39, Shiga toxin inh 93
O=C(N/N=C/c1ccccn1)c1cc(-c2ccccc2)nc2ccccc12	Pf growth 48h inconclusive, NS1 function inh inconclusive, Pf growth 96h 13µM
CCOC(=O)c1sc2cccc(F)c2c1S(=O)(=O)NCc1ccccc1Cl	none (no result: Pf growth 48h, CHX counter, NS1 function inh, Shiga toxin inh, Pf growth 96h)
Cc1cc(Cl)ccc1OCc1nnc2n1CCCCC2	none
O=S(=O)(Nc1cccc2ccccc12)c1cccs1	Pf growth 48h inconclusive, CHX counter 9.3
O=C(NC(=S)N1CCN(C/C=C/c2ccccc2)CC1)c1cccnc1	Pf growth 48h 9.3µM, Pf growth 96h 3.3µM
CN(c1ccccc1)S(=O)(=O)c1ccc(NC(=O)c2cc(=O)c3ccccc3o2)cc1	none (no result: Pf growth 48h, CHX counter, NS1 function inh, Shiga toxin inh, Pf growth 96h)
COc1ccc(CC(=O)Nc2c3c(nn2-c2cccc(C)c2C)CS(=O)C3)cc1OC (stereo unspecified)	Pf growth 96h 2.6µM
c1coc(-c2nnc(-c3cccs3)o2)c1	CHX counter 49, Shiga toxin inh 81
c1ccc2c(c1)nc1n2C2(N3CCOCC3)CCCC2C1N1CCOCC1 (stereo unspecified)	CHX counter 10, Sm TGR inh 32µM
CCC1CCCCN1C(=O)Cn1c(=O)cc(C(F)(F)F)c2c(C)nn(C)c21 (stereo unspecified)	none (no result: Pf growth 48h, CHX counter, NS1 function inh, Shiga toxin inh, Pf growth 96h)
Cc1ccc(OCC(=O)NCc2ccccc2)c([N+](=O)[O-])n1	none
CCn1cc(C(=O)NCCCO)c(=O)c2cc(F)c(N3CCN(C)CC3)cc21	Pf growth 96h inconclusive
O=C(COC(=O)C1CC(=O)N(Cc2ccccc2)C1)c1ccc(Br)cc1 (stereo unspecified)	none
Oc1cc2c(cc1O)[C@H]1c3ccccc3CN[C@@H]1CC2	Sm TGR inh 8.9µM (no result: Pf growth 48h, NS1 function inh, Pf growth 96h)
Cc1ccc(NC2CCCN(C(=O)CCC3=NNC(=O)CC3)C2)cc1C (stereo unspecified)	Pf growth 96h 8.3µM
CC(=O)N(CCC(c1ccccc1)c1ccco1)Cc1cccs1 (stereo unspecified)	Sm TGR inh 11.2µM
O=S(=O)(c1ccc(-c2csc(Nc3ccc(F)cc3)n2)cc1)N1CCCC1	none
CCCCP(=O)(CCCC)Cc1ccccc1O	Pf growth 48h 15µM, Pf growth 96h inconclusive
Cc1ccc(-c2nc(CS(=O)CC(=O)NC(C)CCc3ccccc3)c(C)o2)cc1 (stereo unspecified)	Sm TGR inh 8.9µM
CN(C)c1ccc(C(CNS(=O)(=O)c2ccc3ccccc3c2)c2c[nH]c3ccccc23)cc1 (stereo unspecified)	CHX counter 22.6, NS1 function inh inconclusive
O=C(c1ccccc1)N1N=C(C(F)(F)F)CC1(O)c1ccc(F)cc1 (stereo unspecified)	CHX counter 25, Shiga toxin inh 59
COc1ccc(C2c3c(-c4ccc(F)cc4)n[nH]c3C(=O)N2c2ccccc2)cc1OC (stereo unspecified)	none (no result: Pf growth 48h, CHX counter, NS1 function inh, Shiga toxin inh, Pf growth 96h)
O=C(Nc1cccc(S(=O)(=O)N2CCOCC2)c1)c1c2c(nc3ccccc13)CCC2	Pf growth 48h inconclusive, NS1 function inh 4µM, Pf growth 96h inconclusive
CC(=O)Nc1c2c(nn1-c1ccccc1)CS(=O)C2 (stereo unspecified)	none
COC(=O)c1ccc(C2/C(=C(/O)c3ccc(Cl)cc3)C(=O)C(=O)N2C2CCS(=O)(=O)C2)cc1 (stereo unspecified)	none
O=C1CC(N2CCN(C(c3ccccc3)c3ccccc3)CC2)C(=O)N1Cc1ccc(N2CCCC2=O)cc1 (stereo unspecified)	Pf growth 48h 9.28µM, Pf growth 96h 14.7µM
C/C(=N\NS(=O)(=O)c1ccc([N+](=O)[O-])cc1)c1ccc(NC(=O)c2ccco2)cc1	CHX counter 25 (no result: NS1 function inh)
Cc1cccc(-c2nc(=S)c3c(n2Cc2ccco2)CCCC3)c1	Sm TGR inh 20µM (no result: Pf growth 96h)
CCOc1ncccc1C(=O)Nc1ccc(Cl)cc1	none
Cc1cc(C(=O)COc2ccccc2C(N)=O)c(C)n1C	none (no result: NS1 function inh)
CCOC(=O)C1CCN(C2=NC(=O)/C(=C/c3ccc(Cl)cc3)S2)CC1	none
CCOC(=O)CSCC(=O)N1N=C(c2cccs2)CC1c1ccc(F)cc1 (stereo unspecified)	Sm TGR inh inconclusive, Pf growth 96h inconclusive
Cc1ccc(NC(=O)c2nc[nH]c2C(=O)Nc2ccc(C)cc2)cc1	Pf growth 48h inconclusive
Cc1ccccc1OCC(=O)NNC(=O)C1CCN(c2ncnc3sc(C)c(C)c23)CC1	Pf growth 48h inconclusive, Pf growth 96h inconclusive (no result: CHX counter, NS1 function inh, Shiga toxin inh)
C=CCSc1nc2sc(C)c(C)c2c(=O)n1CC=C	Pf growth 48h inconclusive, Sm TGR inh 16µM
CC(=O)NNC(=O)c1nc(-c2ccccc2)c(C)o1	Pf growth 48h inconclusive
Cc1ccc(C(=O)c2cn(Cc3ccccc3F)c3cc4c(cc3c2=O)OCO4)cc1	none (no result: Pf growth 48h, CHX counter, NS1 function inh, Shiga toxin inh, Pf growth 96h)
CCOC(=O)c1nc(-c2ccccc2)sc1C(C)=O	CHX counter 20
O=C(O)NCC1CCCCC1 (tested in a mixture with another compound)	none (no result: Pf growth 48h, CHX counter, Shiga toxin inh, Sm TGR inh, Pf growth 96h)
COc1cccc(/C=N/NC(=O)c2ccc(-c3ccccc3)cc2)c1O	Pf growth 96h 7.38µM (no result: Pf growth 48h)
O=C(NCc1nc2ccccc2[nH]1)c1cccc(Cl)c1	none (no result: Pf growth 48h, CHX counter, NS1 function inh, Shiga toxin inh, Pf growth 96h)
CCN(CC)S(=O)(=O)c1ccc(NC(=O)c2ccc(Cl)nc2)cc1	Pf growth 48h inconclusive, Pf growth 96h 4.7µM
O=C(NCc1cccs1)c1nc(-c2cccs2)no1	CHX counter 21.1, Shiga toxin inh 66.1 (no result: NS1 function inh)
COc1ccc(-c2nc(CS(=O)CC(=O)NC(C)CCc3ccccc3)c(C)o2)cc1OC (stereo unspecified)	Sm TGR inh 32µM
Cc1ccc(SCC(=O)c2ccc(CC(=O)O)s2)cc1	CHX counter 20
Cc1ccc(SC[C@H](c2ccccc2)N2CCN(CC(C)C)CCC2=O)cc1	Pf growth 48h inconclusive, Sm TGR inh 31.6µM, Pf growth 96h inconclusive
O=C(O)c1ccccc1C(=O)c1ccc(N2CCOCC2)c([N+](=O)[O-])c1	Pf growth 96h inconclusive (no result: Sm TGR inh)
O=C(Nc1cccc(S(=O)(=O)N2CCOCC2)c1)c1ccc2ccccc2n1	Pf growth 48h inconclusive, CHX counter 30
CCn1cc(C(=O)N2CCN(c3ccccc3OC)CC2)c(=O)c2cc(S(=O)(=O)N3CCC(C)CC3)ccc21	none (no result: Pf growth 48h, CHX counter, NS1 function inh, Shiga toxin inh, Pf growth 96h)
CCOC(=O)c1ccc(N2C(=O)c3n[nH]c(C)c3C2c2ccc(O)cc2)cc1 (stereo unspecified)	Sm TGR inh 35µM, Pf growth 96h inconclusive
O=C(CC(=O)Nc1ccc(F)cc1F)Nc1ccc(F)cc1F	none
O=C(Nc1ccc(F)cc1F)Nc1ccc(F)cc1F	CHX counter 30.3, Shiga toxin inh 85.6 (no result: Sm TGR inh)
Cc1ccc(CNc2nccn(-c3cc(C)cc(C)c3)c2=O)cc1	none (no result: Pf growth 48h, CHX counter, NS1 function inh, Shiga toxin inh, Pf growth 96h)
C=C(C)C(=O)N1CC2(CC(c3cccc(NC(=O)/C(C)=C\C)c3)=NO2)C[C@H]1C(N)=O (stereo partly specified)	none
CCOC(=O)c1ccc(C(=O)NNC(=O)C2C3C=CC(C3)C2C(=O)O)cc1 (stereo unspecified)	none
COc1ccccc1N1CCN(C(=O)C2CCN(S(=O)(=O)c3cn(C)cn3)CC2)CC1	none (no result: Pf growth 48h, CHX counter, NS1 function inh, Shiga toxin inh, Pf growth 96h)

Assay outcomes from PubChem BioAssay.
